“And” between values parts separate entries of the source, which are not always exact repeats. Identical values can stand only once. Like-named read-outs stand apart in the source and are kept apart here.
Tests used:
ROCK1 = settings: n = 1
ROCK2 = settings: n = 1
ROS1 = settings: n = 1
[1] = tested on: RPS6KA4(Kin.Dom.1-N-terminal); settings: n = 1
[2] = tested on: RPS6KA4(Kin.Dom.2-C-terminal); settings: concentration: 1 μM, replicates: in singlicate; n = 1
[3] = tested on: RPS6KA5(Kin.Dom.1-N-terminal); settings: n = 1
[4] = tested on: RPS6KA5(Kin.Dom.2-C-terminal); settings: n = 1
[5] = tested on: T1, RSK1(Kin.Dom.1-N-terminal); settings: n = 1
T1 construct: gene RPS6KA1

[6] = tested on: T2, RSK1(Kin.Dom.2-C-terminal); settings: n = 1
T2 construct: gene RPS6KA1

[7] = tested on: T3, RSK2(Kin.Dom.1-N-terminal); settings: n = 1
T3 construct: gene RPS6KA3

[8] = concentration: 1 μM, replicates: in singlicate
[9] = concentration: 1 μM,replicates: in singlicate, 1 µM
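Note: KINOMEscan kinase panel screen.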

SMILES	%Inh (ROCK1; [8])	%Inh (ROCK2; [8])	%Inh (ROS1; [8])	%Inh [1, 8]	%Inh [2]	%Inh [3, 8]	%Inh [4, 8]	%Inh [5, 8]	%Inh [6, 8]	%Inh [7, 8]	%Inh (ROCK1; [9])	%Inh (ROCK2; [9])	%Inh (ROS1; [9])	%Inh [1, 9]	%Inh [3, 9]	%Inh [4, 9]	%Inh [5, 9]	%Inh [6, 9]	%Inh [7, 9]
Cc1cccc(-c2nc(Nc3ccc4[nH]ncc4c3)c3ccccc3n2)n1 [GW857175]	29%	52%	17%	0%	33%	0%	5%	15%	50%	18%	–	–	–	–	–	–	–	–	–
CCn1c(-c2ccccn2)nc2cnccc21 [SB-736398]	14%	30%	0%	13%	0%	15%	0%	65%	0%	15%	–	–	–	–	–	–	–	–	–
CC(=O)Nc1nc2cnc(Nc3cc(NC(=O)c4cccc(CCC#N)c4)ccc3C)nc2s1	14%	15%	0%	0%	0%	15%	2%	0%	0%	5%	–	–	–	–	–	–	–	–	–
NC(=O)c1nnc2ccccc2c1N	0%	7%	0%	21%	30%	6%	21%	31%	0%	33%	–	–	–	–	–	–	–	–	–
CCn1c(-c2cccnc2O)nc2cnccc21 [SB-736715]	11%	0%	0%	0%	0%	0%	0%	0%	0%	4%	–	–	–	–	–	–	–	–	–
Cn1ccc2ncnc(Oc3ccc(Nc4nc5ccccc5[nH]4)cc3)c21	0%	0%	0%	0%	0%	7%	0%	0%	0%	0%	–	–	–	–	–	–	–	–	–
Cc1c(O)cccc1Nc1ccnc2ccc(C(F)(F)F)cc12.Cl [GW466413]	10%	20%	3%	17%	0%	32%	0%	0%	2%	0%	–	–	–	–	–	–	–	–	–
COC(=O)c1c(-c2ccccc2)c2cc(C(=O)O)ccc2c(=O)n1Cc1ccccc1	10%	0%	0%	0%	6%	11%	0%	0%	18%	0%	–	–	–	–	–	–	–	–	–
CN(C)CCN(C)C(=O)c1cc(-c2ccncc2)c(-c2ccc(Cl)c(O)c2)o1.Cl.Cl [SB-710397]	26%	17%	0%	13%	0%	10%	2%	25%	25%	8%	–	–	–	–	–	–	–	–	–
Cl.Oc1ccc(-c2nc(-c3ccccc3)[nH]c2-c2ccncc2)cc1 [SB-428218]	70%	61%	0%	0%	0%	0%	11%	30%	0%	6%	–	–	–	–	–	–	–	–	–
Cc1csc(-c2nc(Nc3ccncc3)c3ccccc3n2)n1 [GW869640]	65%	18%	22%	52%	17%	13%	16%	0%	22%	42%	–	–	–	–	–	–	–	–	–
Cc1cc(NCC(c2ccccc2)c2ccccc2)nc(NCc2ccc(C(F)(F)F)cc2)n1 [GW497681]	0%	23%	0%	0%	0%	0%	1%	0%	6%	0%	–	–	–	–	–	–	–	–	–
COc1cc(Nc2nccc(N3CCC(NC(=O)Nc4cc(C)ccc4C)C3)n2)cc(OC)c1OC (stereo not drawn) [GSK1379762]	12%	2%	42%	8%	0%	22%	2%	2%	0%	0%	–	–	–	–	–	–	–	–	–
Cn1ccc2ncnc(Oc3ccc(NC(=O)Nc4ccccc4)cc3)c21	0%	24%	15%	21%	0%	0%	2%	0%	0%	0%	–	–	–	–	–	–	–	–	–
O=C(Nc1ccccc1)Nc1cccc(Oc2ccc3nccn3n2)c1	0%	0%	0%	43%	0%	0%	0%	0%	0%	0%	–	–	–	–	–	–	–	–	–
CS(=O)(=O)c1ccc(-c2nc3n(c2-c2ccncc2)CCC3)cc1 [SKF-105942]	0%	0%	2%	1%	0%	0%	0%	27%	0%	4%	–	–	–	–	–	–	–	–	–
Fc1cc(Cl)ccc1Nc1ccnc2cc(-c3ccc(CN4CCCCC4)o3)ccc12 [GW560116]	31%	24%	2%	0%	0%	0%	8%	0%	26%	0%	–	–	–	–	–	–	–	–	–
Cc1cc(N2Cc3ccccc3C2)nc(Nc2ccc(S(=O)(=O)N3CCOCC3)cc2)n1.Cl [GSK1669917]	0%	0%	18%	5%	0%	0%	0%	0%	17%	0%	–	–	–	–	–	–	–	–	–

SMILES	%Inh (ROCK1; [8])	%Inh (ROCK2; [8])	%Inh (ROS1; [8])	%Inh [1, 8]	%Inh [2]	%Inh [3, 8]	%Inh [4, 8]	%Inh [5, 8]	%Inh [6, 8]	%Inh [7, 8]	%Inh (ROCK1; [9])	%Inh (ROCK2; [9])	%Inh (ROS1; [9])	%Inh [1, 9]	%Inh [3, 9]	%Inh [4, 9]	%Inh [5, 9]	%Inh [6, 9]	%Inh [7, 9]
Clc1cc(Cl)cc(Nc2ccnc(Nc3cc(Cl)cc(Cl)c3)n2)c1 [GSK175726]	4%	0%	37%	0%	0%	8%	9%	1%	26%	0%	–	–	–	–	–	–	–	–	–
Fc1cccc(COc2nnc(-c3ccc4c(c3)CCO4)o2)c1	0%	0%	0%	0%	30%	0%	9%	0%	43%	0%	–	–	–	–	–	–	–	–	–
Cc1cc(-c2ccc3c(c2)CC[C@@H](N[C@@H](C)c2ccccc2)C3)cnc1N.Cl [GW412617]	7%	5%	15%	16%	0%	6%	0%	0%	8%	4%	–	–	–	–	–	–	–	–	–
O=C(Nc1ccc2c(c1)OCO2)NC1CCN(c2ccnc(Nc3ccc(F)cc3)n2)C1 (stereo not drawn) [GSK1379724]	6%	3%	0%	0%	0%	11%	0%	11%	0%	12%	–	–	–	–	–	–	–	–	–
Cc1cccc(-c2nc(-c3ccc(S(C)(=O)=O)cc3)sc2-c2ccnc(NCCc3ccccc3)c2)c1	0%	0%	0%	5%	2%	18%	0%	0%	8%	0%	–	–	–	–	–	–	–	–	–
O=S(=O)(c1ccc(-c2ccnc3[nH]ccc23)cc1)N1CCCC1 [GSK846226]	81%	82%	12%	5%	56%	8%	76%	8%	54%	18%	–	–	–	–	–	–	–	–	–
Cc1ccc(NC(=O)Nc2cccc(Cl)c2)cc1-c1ccc(C(=O)Nc2ccncc2)cc1 [GSK1398468]	0%	13%	0%	24%	0%	10%	39%	23%	0%	0%	–	–	–	–	–	–	–	–	–
COc1ccc(CNC(=O)NC2CCN(c3ccnc(Nc4cc(OC)c(OC)c(OC)c4)n3)C2)cc1 (stereo not drawn) [GSK1379748]	20%	31%	29%	0%	0%	0%	21%	0%	1%	3%	–	–	–	–	–	–	–	–	–
Nc1nc(-c2nccs2)c(-c2ccnc3ccccc23)s1 [GW693542]	14%	18%	0%	20%	0%	20%	0%	20%	0%	0%	–	–	–	–	–	–	–	–	–
COc1ccc(Nc2nccc(NCCNC(=O)Nc3ccccc3F)n2)cc1 [GSK1379901]	30%	44%	24%	14%	0%	14%	27%	16%	0%	1%	–	–	–	–	–	–	–	–	–
O=C(Nc1n[nH]c2cc(-c3cccc(F)c3F)ccc12)C1CC1 [SB-733894]	0%	9%	7%	0%	2%	0%	2%	13%	6%	0%	–	–	–	–	–	–	–	–	–
CSc1nn2c(=O)cc(N3CCOCC3)nc2n1Cc1cccc(C(F)(F)F)c1C [GSK2363608]	–	–	–	–	0%	–	–	–	–	–	98.3% and 17%	98.9% and 0%	14% and 0%	28% and 0%	12% and 0%	19% and 9%	20% and 10%	1% and 0%	9% and 2%
COc1cc2nccc(Nc3ccc(NC(=O)c4ccc(C)cc4)c(O)c3)c2cc1OC.Cl [GW440132]	0%	4%	47%	11%	0%	18%	0%	9%	0%	7%	–	–	–	–	–	–	–	–	–
O=C1NC(=O)C(N2CCc3ccccc32)=C1c1ccccc1Cl [SB-373598]	4%	0%	22%	41%	0%	7%	10%	0%	14%	65%	–	–	–	–	–	–	–	–	–
Cl.c1ccc(-c2n[nH]cc2-c2ccnc(-c3ccc(CN4CCOCC4)cc3)c2)nc1 [GW776245]	0%	0%	0%	0%	0%	0%	44%	0%	17%	34%	–	–	–	–	–	–	–	–	–
Cc1cccc(-c2nc(Nc3ccncc3)c3ccccc3n2)n1 [GW855857]	0%	0%	0%	20%	0%	0%	4%	0%	8%	0%	–	–	–	–	–	–	–	–	–
COc1ccc(C2=C(Nc3cccc(C(=O)O)c3)C(=O)NC2=O)cc1 [SB-390765]	20%	0%	14%	19%	17%	2%	9%	30%	7%	34%	–	–	–	–	–	–	–	–	–
CC(C)(C)c1ccc(C(=O)Nc2cn3cc(-c4cccnc4)ccc3n2)cc1	0%	7%	0%	15%	0%	0%	6%	19%	42%	17%	–	–	–	–	–	–	–	–	–
